Assay outcomes: PubChem BioAssay, National Center for Advancing Translational Sciences (NCATS)
Sampled rows, rich in hits. Any-hit rate of the full collection: about 8.9%.
DRD3 agonist: qHTS of D3 Dopamine Receptor Agonist: qHTS | D(3) dopamine receptor (Homo sapiens), P35462 | AID 652048, 2013 | D3R DiscoveRx beta-arrestin cells, luminescence, 90 min | 0.58% of 410,000 active | max activation, %; in the data active = max activation above about 30%
Target sequence (P35462 whole entry, looked up): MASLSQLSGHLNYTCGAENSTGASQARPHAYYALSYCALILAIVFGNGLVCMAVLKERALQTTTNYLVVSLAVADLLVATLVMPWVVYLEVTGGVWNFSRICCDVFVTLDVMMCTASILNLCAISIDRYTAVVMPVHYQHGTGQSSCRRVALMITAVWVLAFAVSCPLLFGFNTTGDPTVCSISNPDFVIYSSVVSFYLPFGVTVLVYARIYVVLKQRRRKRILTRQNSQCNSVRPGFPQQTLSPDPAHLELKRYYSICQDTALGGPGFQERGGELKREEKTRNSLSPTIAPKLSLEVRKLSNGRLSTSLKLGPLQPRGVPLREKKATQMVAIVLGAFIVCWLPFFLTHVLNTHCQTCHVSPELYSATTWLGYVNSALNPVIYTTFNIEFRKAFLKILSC
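Agonist mode: compounds and dopamine controls were applied to plated cells for 90 min at 37 degrees C after an overnight attachment at 1500 cells/well. Luminescent read-out followed 30 - 60 minutes at room temperature with DiscoveRx detection reagent.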
SW480 rereplic: A quantitative high throughput screen for small molecules that induce DNA re-replication in SW480 colon adenocarcinoma cells; Potency, µM (series often up to 46.1 µM), hits mostly activators; 1.8% of 340,000 active; SW480 DNA re-replication, Hoechst DNA content imaging, 48 h; note: nearly all actives have a fitted effect of over 55% in size
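Cells (250 per well) received 23 nL compound or DMSO by pin tool and were kept 48 hr at 37 C, 5% CO2. Nuclei were then stained with Hoechst for 40 min and scanned for DNA content.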
KB-V1 cytotox: qHTS assay for MDR1-selective chemotherapeutics: Primary screen using the drug-selected MDR subline cells KB-V1; Potency, µM (titrated, usually from 46.1 µM), most hits filed as cytotoxic; KB-V1 MDR cells viability, CellTiter-Glo, 72 h; 3.4% of 400,000 active; note: nearly all actives have a fitted effect of over 60% in size
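Following 72 h at 37 degrees C with compound, KB-V1 cell viability was read by CellTiter-Glo luminescence, medium being phenol-red-free DMEM plus 10% FBS; concentration-response parameters came from normalized, curve-fitted qHTS data.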
DRD3 antagonist: qHTS of D3 Dopamine Receptor Antagonist: qHTS. max response, negative = inhibition, %. D3R cells, DiscoveRx beta-arrestin luminescence, antagonist mode; stronger effect = lower value. AID 652054, 2013. D(3) dopamine receptor (Homo sapiens), P35462. 2.5% of 360,000 active; in the data active = max response below about -50%; inconclusive = no clear call, values can overlap the other calls
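Cells expressing the human receptor were seeded at 1500 cells/well, incubated overnight at 37 degrees C in 5% CO2, then exposed to library compounds with dopamine controls for 90 minutes at 37 degrees C before luminescent detection.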
MCF10A rereplic: A quantitative high throughput screen for small molecules that induce DNA re-replication in MCF 10a normal breast cells | MCF 10A DNA re-replication, Hoechst nuclear intensity, 48 h | Potency, µM (titrated, usually from 46.1 µM), hits mostly activators | 2.9% of 350,000 active; note: nearly all actives have a fitted effect of over 50% in size
KB-3-1 tox: qHTS assay for MDR1-selective chemotherapeutics: Primary screen using the parental adenocarcinoma cell KB-3-1. Potency, µM (series often up to 46.1 µM), usual class: cytotoxic. 1.4% of 400,000 active. KB-3-1 viability, CellTiter-Glo ATP luminescence, 72 h; note: nearly all actives have a fitted effect of over 60% in size
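KB-3-1 cells, DMEM (no phenol red) + 10% FBS; compound by pin transfer, 72 h, 37 °C. Readout: CellTiter-Glo luminescence after 10 min. Data normalized, curve-fitted.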
Hits are given with their value; i = inactive; ? = inconclusive; nt = not tested or not shown; [ ] = dose if it differs, or a comment. Unless noted, calls come from the whole dose curve; as a rule, active = well fitted curve in the direction sought with a large enough effect; inconclusive = small, poorly fitted or top-dose-only effect, or another doubt; inactive = no such curve, though single readings can be large; an effect the other way counts as inactive or inconclusive.

SMILES	DRD3 agonist	SW480 rereplic	KB-V1 cytotox	DRD3 antagonist	MCF10A rereplic	KB-3-1 tox
Cc1nc(-c2cccc(F)c2)sc1CCNC(=O)Cc1ccc(F)cc1	i	nt	i	nt	nt	i
O=[N+]([O-])c1cccc(/C=C/c2nc(C=Nc3ccccc3)c(O)o2)c1	31	i	i	i	i	i
COc1ccc(CCNC(=O)C2CCN(Cc3nc(-c4cccc(Cl)c4)oc3C)CC2)cc1OC	i	i	3.3µM	i	i	?
COc1ccc(NC(=O)COc2ccc(S(=O)(=O)NC3CCCCC3)cc2)c(OC)c1	i	nt	i	nt	nt	i
O=C(O)c1ccc(/C=N/Nc2nc3ccccc3[nH]2)cc1	i	i	i	i	i	i
Cc1ccc(OCC(=O)Nc2cccc(-c3nnc(-c4ccccc4)o3)c2)cc1	i	i	2.31µM	i	i	i
CC(C)Sc1nc2ccccc2n1CC(=O)NCc1ccc2c(c1)OCO2	i	i	15µM	i	i	i
COc1cccc(/C=C/c2nc(C#N)c(NCCc3ccc(OC)c(OC)c3)o2)c1	i	nt	i	nt	nt	i
CCOC(=O)c1c(C)c(C(=O)Nc2cc(F)ccc2F)c(C)n1C	i	23µM	2.6µM	i	10µM	10µM
O=C(NN1C(=O)c2ccccc2NC1c1ccc([N+](=O)[O-])o1)c1ccc([N+](=O)[O-])cc1 (configuration not stated)	i	?	?	-61	?	i
O=C(OCC(=O)N1CCCCC1)c1c[nH]c2ccccc12	i	i	20.6µM	i	i	i
CN(C)c1cccc(-c2cnc(N3CCC(c4ncc[nH]4)CC3)s2)c1	nt	nt	i	nt	nt	i
Brc1ccc(-c2csc(N/N=C/c3ccco3)n2)cc1	30.1	i	i	i	i	i
COc1ccc(Cn2nnnc2CN2CCc3ccccc3C2)cc1	i	i	i	?	i	i
Cc1ccc(Oc2c(C(N)=O)cc([N+](=O)[O-])cc2[N+](=O)[O-])cc1	i	?	i	i	?	21µM
c1nc(N2CCN(Cc3ccc4c(c3)OCO4)CC2)c2[nH]cnc2n1	i	i	i	-62	i	i
CCOC(=O)c1cnc2ccc(OCC)cc2c1N(C)Cc1ccccc1	68	i	?	i	?	i
CCOC(=O)c1c(NC(=O)Nc2ccc(Cl)cc2)sc(C)c1C	i	i	i	i	?	i
CC(=O)Nc1ccc(-c2ccnc3c2CC(C)(C(=O)NCC2CC2)O3)cc1 (configuration not stated)	i	nt	i	i	nt	i
Cc1ccc(S(=O)(=O)N(C)C)cc1NC(=O)CCc1c[nH]c2ccccc12	i	i	?	i	i	i
CCCCc1ccc(NC(=O)C2(C)Cc3ccccc3C(=O)O2)cc1 (configuration not stated)	i	nt	i	nt	nt	i
COC(=O)c1cccc(S(=O)(=O)N2CCC(c3nc4ccccc4o3)CC2)c1	i	i	i	i	i	i
CCCCn1nnnc1C(c1ccccc1)N1CCN(C/C=C/c2ccccc2)CC1 (configuration not stated)	i	nt	i	-71	nt	i
COc1cc2ccc(=O)oc2cc1O	i	15µM	i	i	?	i
Cc1ccc(NC(=O)c2sc3nc[nH]c(=O)c3c2C)cc1C	i	nt	nt	nt	nt	nt
SMILES	DRD3 agonist	SW480 rereplic	KB-V1 cytotox	DRD3 antagonist	MCF10A rereplic	KB-3-1 tox
COc1ccc(-c2nc3n(n2)C(c2ccncc2)C(C(N)=O)=C(C)N3)cc1 (configuration not stated)	i	i	i	-59	i	i
c1ccc(N2CCN(Cc3ccc4c(c3)OCO4)CC2)nc1	47	i	i	?	i	i
Cc1ccccc1NC(=O)c1ccc(CN2CCc3ccccc3C2)cc1	i	i	?	-76	?	10µM
CCOC(=O)c1cc(NC(=O)c2ccc(OC)cc2)c(=O)n2c1oc1ccc(Cl)cc12	i	nt	?	nt	nt	i
CC1(C(=O)NS(=O)(=O)c2ccc(F)cc2F)CCN1C(=O)c1ccco1 (configuration not stated)	i	nt	i	i	nt	i
COc1ccccc1N1CCN(C(=S)Nc2cccc(C)c2)CC1	i	?	?	i	16µM	?
CS(=O)(=O)N1CCN(CC2CC3C=CC2C3)CC1 (configuration not stated)	i	i	i	i	i	i
Cc1ccccc1NC(=O)/C(C#N)=C/c1ccc[nH]1	i	i	i	i	i	i
COc1cccc(C(c2nnnn2Cc2ccccc2)N2CCN(C3CCCC3)CC2)c1OC (configuration not stated)	i	i	?	i	i	i
CCOc1ccc(NC(=O)CCS(=O)(=O)c2cccc3nonc23)cc1	i	nt	i	nt	nt	i
CCCCNC(=O)c1onc(CSc2ccc(Cl)cc2)c1C(=O)NCCCC	i	i	i	i	i	i
COc1ccc(C(=O)NCc2nnc(SCC(=O)Nc3ccccc3)n2-c2ccccc2)cc1	i	nt	?	nt	nt	i
Cc1ccc2c(c1)sc1nc(-c3cc4ccccc4oc3=O)cn12	i	nt	i	nt	nt	i
O=c1c(S(=O)(=O)c2ccccc2)cn(Cc2ccccc2)c2cc(N3CCOCC3)c(F)cc12	i	nt	i	nt	nt	i
Cc1nc2ncccn2c1-c1csc(Nc2ccc(O)cc2)n1	i	i	i	i	i	15µM
COc1ccc(C(CNC(=O)c2cccc(S(=O)(=O)NCc3ccccc3)c2)N2CCOCC2)cc1 (configuration not stated)	i	i	18µM	i	i	i
Cc1ccc(NC(=O)Cn2c(=O)n(-c3ccc(C)cc3)c(=O)c3c2cnn3C)cc1	i	nt	i	nt	nt	i
CSc1ccc(/C=C/c2ccc3cccc(O)c3n2)cc1	i	i	?	-58	21µM	i
CCc1ccccc1NC(=O)Nc1c[nH]c(=O)[nH]c1=O	i	nt	i	nt	nt	i
CC(C)[C@H]1COCCS(=O)(=O)N1Cc1cccc([N+](=O)[O-])c1	nt	nt	i	nt	nt	i
CN(Cc1ccccc1)S(=O)(=O)c1ccc2[nH]c3c(c2c1)CCCCC3	i	nt	i	nt	nt	i
CS(=O)(=O)c1ncc(Cl)c(C(=O)Nc2ccc(N3CCOCC3)cc2)n1	i	10µM	i	-78	i	i
CCN(CC)CCN(C(=O)CCS(=O)(=O)c1ccccc1)c1nc2cc(OC)c(OC)cc2s1	i	i	i	i	i	i
Cc1nonc1NC(=O)CSc1nc(CCC2CCCC2)nc2ccccc12	i	i	i	i	7.31µM	i
C1=Cc2ccccc2/C1=C(\Cc1ccncc1)Oc1ccncc1	nt	nt	i	nt	nt	?
Cc1cccc(NC(=O)c2cc(S(=O)(=O)N(C)c3ccc(F)cc3)ccc2Cl)n1	i	i	?	-57	?	i
